# Records with an inconclusive call do not appear. Where a call stands in place of a potency, no number is given. Calls of active or inactive are those of the source. Calls come from the whole dose curve; as a rule, active = well fitted activation curve with a large enough effect; inconclusive = small, poorly fitted or top-dose-only effect; inactive = no such curve, though single readings can be large or run the other way.
# Experiment: qHTS assay for re-activators of p53 using a Luc reporter: Hit Validation with no p53 Expressed
# Procedure, shortened: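 Without p53 expression, cells (1000/well, Opti-MEM + 10% FBS) were exposed 24 h at 37 deg C to compounds in a 1:5 series from 10 mM stock (top 46.1 µM in well). Luminescent signal read 10 min after Amplite addition; actives flag unspecific activation.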
# Potency is the fitted concentration of half-maximal effect.
row,Compound,Potency
1,Clc1ccc(OCc2nc(-c3ccncc3)no2)c(Cl)c1,inactive
2,COc1nnc(-c2ccc(C)c(S(=O)(=O)N(C)C)c2)c2ccccc12,inactive
3,Cc1cc(C(=O)COC(=O)c2cccc(O)c2)c(C)n1C1CC1,inactive
4,CN(C(=O)CSc1nnc(-c2ccco2)o1)C1CCCCC1,inactive
5,Brc1ccccc1-c1nc(-c2ccccc2)no1,inactive
6,CC1CCN(C2=C(NS(=O)(=O)c3ccc(Br)cc3)C(=O)c3ccccc3C2=O)CC1,inactive
7,COc1cc(N/N=C/c2ccccc2O)ncn1,inactive
8,Cc1ccc(C(=O)Nc2nnc(SCC(=O)N3CCCc4ccccc43)s2)cc1,inactive
9,CCCCCNC(=O)N[C@H](C(=O)O)C(C)C,inactive
10,CC(C)c1ccc(NC(=O)c2snc3ccc(Cl)cc23)cc1,1.03 µM (active)
11,COc1ccc(-c2cc(C(F)(F)F)nc(-n3ccnc3C)n2)cc1,inactive
12,CC1CC1C(=O)Nc1nc2ccc(S(C)(=O)=O)cc2s1 (stereo not drawn),inactive
13,CS(=O)(=O)n1nc(-c2ccccc2)nc1NCc1ccco1,inactive
14,Cc1nc(NC(=O)C2CC3CCCC(C2)C3=O)sc1C (stereo not drawn),inactive
15,Cc1cccc(Nc2nc(N3CCOCC3)nc(N3CCOCC3)n2)c1,inactive
16,CCOc1ccc(OCCSc2nc3ccccc3n2CC(=O)O)cc1,inactive
17,CCOc1ccc(/C=N/NC(=O)CN2CCSCC2)cc1,inactive
18,Cc1ccc(NC(=O)NC(=O)CN2CCC(C(N)=O)CC2)c(C)c1,inactive
19,Cc1cc(C(F)(F)F)c(C#N)c(SCC(=O)Nc2nc3ccccc3s2)n1,0.116 µM (active)
20,O=C(Nc1ccc2c(c1)CCC2)c1ccccc1F,inactive
21,Nc1nc(-c2ccc([N+](=O)[O-])cc2)cs1,inactive
22,CCOC(=O)c1[nH]c(C)c(C(=O)NCCC2=CCCCC2)c1C,inactive
23,Cc1ccc2nc(-c3ccc(NC(=O)COC(=O)c4cncc(Br)c4)cc3)sc2c1,inactive
24,Cc1cc(NC(=O)c2ccc3c(c2)OCCO3)no1,inactive
25,COc1ccc(N2C(=O)CC(Cc3ccc(Br)cc3)C2=O)cc1 (stereo not drawn),inactive
26,COc1ccc2c(c1OC)C(=O)OC2Nc1nc(-c2cc3ccccc3oc2=O)cs1 (stereo not drawn),inactive
27,O=C(NNC(=O)c1ccc(Cl)cc1Cl)c1ccncc1,inactive

row,Compound,Potency
1,CC1(C)NC(=O)N(CC(=O)N2CCN(S(=O)(=O)c3ccccc3C(F)(F)F)CC2)C1=O,inactive
2,COc1ccc(-n2cnc3cc(C(=O)N4CCOCC4)ccc32)cc1,inactive
3,COCC(C)NC(=O)C1CC(=O)N(c2ccc(C)cc2)C1 (stereo not drawn),inactive
4,COc1ccc(-n2cc(-c3ccccc3)[nH]c2=S)cc1,inactive
5,Cn1c(CCN2CCCCC2)nc2cc(NC(=O)Nc3ccccc3)ccc21,inactive
6,O=C(N/N=C(\c1ccccc1)c1ccccn1)c1ccccc1Cl,inactive
7,Cc1ccc2nc(N3C(=O)C(O)=C(C(=O)c4ccc(C)o4)C3c3ccco3)sc2c1 (stereo not drawn),inactive
8,COCCn1c(SCC(=O)Nc2ccc(N3CCOCC3)cc2)nc2ccccc21,inactive
9,CSC1=NCCN1C(=O)c1ccc(Br)o1,inactive
10,Cc1ccc2oc(-c3ccc(C)c(NC(=S)NC(=O)c4cccs4)c3)nc2c1,inactive
11,CNC(=S)N/N=C(\C)c1ccc(N2CCOCC2)cc1,inactive
12,COc1ccc(-n2cnc3c(cnn3CCC#N)c2=N)cc1,inactive
13,O=C(Nc1ccc(N2CCCCCC2)cc1)c1ccc[nH]1,1.84 µM (active)
14,c1ccc2sc(-c3ccc4c(c3)OCO4)nc2c1,inactive
15,COc1ccc(C(=O)Nc2nnc(C(F)(F)F)s2)cc1,inactive
16,Cc1ccc(C(=O)Nc2cnc3sc(C)nn3c2=O)cc1,inactive
17,O=C(COc1ccc(Cl)cc1Cl)Nc1ccc(Cl)cn1,inactive
18,O=C(NNC(=S)NC1CCCCC1)c1cccs1,inactive
19,CCOC(=O)NC1(Nc2ccc(C)cc2)Oc2ccccc2O1,inactive
20,O=C(CSCC(=O)Nc1cccc([N+](=O)[O-])c1)Nc1ccccc1,inactive
21,Cc1noc(C)c1COc1ccc(C(=O)NCCOc2ccccc2)cc1,inactive
22,Cc1ccc(NC(=S)NCC2CCCO2)c(OC(F)F)c1 (stereo not drawn),inactive
23,COc1cc(CN2CCCCC2C(=O)Nc2ccc(Oc3ccccc3)nc2)ccc1O (stereo not drawn),inactive
24,O=C(Nc1ccc(CN2CCOCC2)cc1)c1cc2ccccn2n1,inactive
25,Cc1ccc(NC(=O)c2ccc(OC(=O)COc3ccc(Cl)c(C)c3)cc2)cc1,inactive
26,COc1cc(C(=O)N/N=C(\c2ccccc2)c2ccccn2)cc(OC)c1OC,inactive
